# The list is not random: actives were taken first. Their share in the collection is about 3.5%.
# Mtb UGM inh: inhibitors of M. tuberculosis UDP-galactopyranose mutase. P9WIQ1. purified UGM, fluorescence polarization probe displacement. inhibition, % at 10 µM. actives 0.06% (n = 320,000). AID 504406; in the data active = inhibition above about 10%, passing the limit was not always enough
# Rv3671c inh: Rv3671c (M. tuberculosis) protease inhibition | AID 2606 | P9WHR9 | actives 0.048% (n = 320,000) | inhibition, % at 5.96 µM; in the data active = inhibition above about 38%;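 also: extracellular domain of Rv3671c used as enzyme; 0% = enzyme with DMSO and 100% = no enzyme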
# FadD28 FP inh: M. tuberculosis FadD28 bisubstrate binding inhibition; AID 588549; actives 0.22% (n = 360,000); FadD28 bisubstrate probe binding, fluorescence polarization; inhibition, % at 12.5 µM; in the data active = inhibition above about 8.5%, passing the limit was not always enough
# GDH-TPI inh: counter-screen for M. tuberculosis FBA inhibitors: GDH-TPI coupled enzymes. GDH-TPI coupled enzyme counterscreen, NADH absorbance. inhibition, % at 4.8 µM. actives 1.2% (n = 360,000). AID 588335; in the data active = inhibition above about 30%;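 also: 0% = DMSO wells and 100% = wells lacking the enzyme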
# Mtb hypoxia inh: inhibitors of hypoxia-regulated fluorescent reporter in Mycobacterium tuberculosis; M. tuberculosis hypoxia-regulated fluorescent reporter, fluorescence; fluorescence inhibition, % (no concentration beside the values); actives 0.1% (n = 300,000); AID 1159583; in the data active = fluorescence inhibition mostly above about 23%, no sharp cut-off; inactive = mostly below about 17%
# FBA Mtb inh: inhibitors of M. tuberculosis fructose-bisphosphate aldolase; P9WQA3; purified M. tuberculosis FBA, fluorescence read-out; inhibition, % at 1 µM; actives 2.3% (n = 360,000); in the data active = inhibition above about 27%;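 also: 0% = vehicle and 100% = reference inhibitor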
# Target sequence (P9WQA3 whole entry, looked up): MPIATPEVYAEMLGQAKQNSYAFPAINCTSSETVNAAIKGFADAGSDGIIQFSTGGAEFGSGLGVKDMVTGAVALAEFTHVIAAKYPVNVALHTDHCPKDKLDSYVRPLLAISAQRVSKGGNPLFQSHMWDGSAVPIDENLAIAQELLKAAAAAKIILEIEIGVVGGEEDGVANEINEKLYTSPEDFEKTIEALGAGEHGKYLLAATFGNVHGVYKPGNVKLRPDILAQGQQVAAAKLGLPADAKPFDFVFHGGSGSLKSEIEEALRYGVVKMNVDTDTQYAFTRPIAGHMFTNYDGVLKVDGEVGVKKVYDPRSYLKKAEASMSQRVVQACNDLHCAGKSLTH
# * marks the source's active call; other numbers are inactive results; ? = inconclusive; / = not tested or not shown; + = active, no number.
SMILES,Mtb UGM inh,Rv3671c inh,FadD28 FP inh,GDH-TPI inh,Mtb hypoxia inh,FBA Mtb inh
O=C(O)C1=CC(c2cccs2)CC(OCCCCO)O1 (stereo not given),/,/,/,/,-5,/
Cc1ccc(C(=O)Oc2ccc3ccc(=O)oc3c2)cc1,1,-9,1,13,-12,22
CC(=NNC(=S)Nc1ccccc1)C1Cc2ccccc2C(=O)O1 (stereo not given),/,/,/,/,15,/
Cn1c(N2CCOCC2)nc(-c2ccccc2)c1-c1ccccc1,0,-5,0,2,5,103*
CC[n+]1c(/C=C/N(C)c2ccccc2)oc2ccc(Cl)cc21,2,-19,2,46*,/,-5
CCOc1ccc(S(=O)(=O)Nc2ccc(C(=O)NN=Cc3c(C)nn(-c4ccccc4)c3N3CCCC3)cc2)cc1,/,/,/,/,-7,/
CCCCC(=O)Nc1cccc(-c2cn3ccccc3n2)c1,-2,2,-2,4,3,33*
CC(C)c1ccc(N=Nc2c(O)[nH]c(=O)[nH]c2=O)cc1,-6,3,1,8,-2,0
CC(C)(C)c1cc(C=NNC(=O)Cc2nc3ccccc3[nH]2)cc(C(C)(C)C)c1O,/,/,/,/,-2,/
O=c1cc(CN2CCN(S(=O)(=O)c3cccc(Cl)c3)CC2)c2ccc(O)cc2o1,0,-32,-1,1,-1,118*
CN(N=Cc1ccc(C(C)(C)C)cc1)C1=NCCN1,/,/,/,/,-6,/
Cc1cc(C)n(CCC(=O)NN=Cc2ccccc2O)n1,/,/,/,/,-1,/
C(=N\Nc1nc2ccccc2s1)/c1ccco1,-2,3,0,42*,/,-1
CCc1ccccc1OCC(O)CNC1CCCc2ccccc21 (stereo not given),/,/,/,/,8,/
Cc1nn(C)c(C)c1/C=C1/SC(=S)NC1=O,-2,0,1,35*,-26,-3
Cc1cc(=O)n2ccccc2c1C#N,0,2,-1,25,-4,+
NC(=S)N=Nc1c(O)[nH]c2c(Cl)cc(Cl)cc12,/,/,2,37*,11,-4
Cc1cc(OCC(=O)N(C)c2ccccc2)cc2c1C(=O)CC(C)(C)O2,-1,10,-3,1,4,8
COc1cc(NS(=O)(=O)c2ccc(Nc3nc(-c4ccccn4)cs3)cc2)nc(OC)n1,4,10,3,13,-3,-3
CC(NC(=O)c1ccccc1F)c1ccccc1 (stereo not given),2,9,1,-4,/,2
COc1ccc2cc(S(=O)(=O)c3ccccc3)c(=O)oc2c1,-1,1,-2,36*,4,+
CCNC(=O)Nc1ccc2c(c1)c(=O)n(C)n2CC=C(C)C,/,/,0,4,/,173*
CC(=NNC(=O)c1ccncc1)c1ccc(O)cc1O,/,/,-1,41*,11,-1
COC(=O)C1=C(c2ccc(F)cc2OCc2ccccc2)CC2CCC1N2C(=O)NCCOc1ccc(OC)cc1 (stereo not given),/,/,/,/,8,/
CC=C(C)C(=O)Nc1cccc(C2=NOC3(C2)CC(C(N)=O)N(C(=O)C2(C)CC2)C3)c1 (stereo not given),/,/,/,/,2,/
SMILES,Mtb UGM inh,Rv3671c inh,FadD28 FP inh,GDH-TPI inh,Mtb hypoxia inh,FBA Mtb inh
O=C(COc1ccc(C=NNC(=O)c2ccccc2O)cc1)Nc1ccccc1,/,/,/,/,0,/
CCOP(=S)(OCC)Oc1ccc2c(C)c(Cl)c(=O)oc2c1,/,/,-4,10,-8,9
Cc1c(N2C(=O)/C(=C/c3ccccc3)SC2=S)c(=O)n(-c2ccccc2)n1C,1,-13,0,38*,16,0
COc1cc(/C=N/Nc2nc3ccccc3o2)cc(OC)c1O,0,-1,2,31*,/,3
CC(C)Oc1ccc(/C=C(\C#N)C(=O)NC2CC2)cc1,1,5,-4,16,7,-4
Cc1ccccc1-c1nnc(NC(=O)c2ccc(N3C(=O)CCC3=O)cc2)s1,-2,0,0,33*,/,4
COCC(=O)/C=C1\Sc2ccccc2N1C,-2,-12,?,37*,11,-6
CC(=O)Nc1ccc(Br)c2ccccc12,-2,5,-2,5,13,-3
O=C1CCCC2=C1C(c1ccc(O)c(O)c1)Nc1ccc3ccccc3c12 (stereo not given),-3,11,0,14,3,2
CCn1c(O)c(N=Nc2ccc(Cl)c(C(=O)O)c2)c2ccccc21,1,5,1,35*,6,-19
CC1CN(C(C)CO)C(=O)c2cccc(NC(=O)NC3CCCCC3)c2OC1CN(C)C(=O)Nc1ccccc1 (stereo not given),/,/,/,/,11,/
COC(=O)C1=CC(C(=O)c2cccs2)=NN(c2ccc(OC)cc2)C1C(=O)OC (stereo not given),21*,0,-7,17,5,-9
Cc1ccsc1/C=N/NC(=O)c1ccc2c(c1)OCCO2,-2,8,-4,34*,/,-2
CCN(CC)c1ccc(/C=N/NC(=O)c2ccc3nc[nH]c3c2)cc1,1,0,31*,60*,/,-1
CSCC[C@H](NC(=O)COc1cc2c(c3oc(=O)c(C)c(C)c13)CCC(C)(C)O2)C(=O)O,-2,5,-4,9,0,+
COc1ccc(NC(=O)COc2ccc(C=Nn3c(C)nnc3C)cc2OC)cc1,/,/,/,/,0,/
CCCCNC(=O)c1cc2c(=O)n3cccc(C)c3nc2n(CCN2CCOCC2)c1=N,0,2,1,14,/,137*
CCn1ccc(C(=O)Nc2sc3c(c2C(=O)OC)CCC3)n1,4,/,-3,10,3,8
Cn1c(=O)c(N)c2c3c(c(Br)ccc31)C(=O)c1ccccc1-2,15*,20,-2,14,2,-6
O=C1OCCN1C(=O)C1C(c2ccc(Cl)cc2)C(c2cccc(Cl)c2)=NN1c1ccccc1 (stereo not given),/,/,/,/,6,/
NNc1ccc([N+](=O)[O-])c2[nH][nH]c(=O)c12,/,/,16*,7,/,-5
Cn1c(=O)c2cc(NC(=O)NCc3ccccc3)ccc2n1Cc1cccc(C(F)(F)F)c1,/,/,-2,12,/,138*
Cc1nc(N2CCN(C)CC2)c2sc(=S)n(-c3ccccc3)c2n1,1,-2,-3,38*,/,2
O=C(CN1CCCC1)NCC(=O)Nc1ccc(F)cc1,-4,5,0,11,3,+
CC(C)CN(CC(C)C)c1ccc(C=Nn2cnnc2)cc1[N+](=O)[O-],/,/,/,/,8,/
Cc1cccn2c(=O)c3cc(C#N)c(=N)n(Cc4ccncc4)c3nc12,-2,-2,/,/,-9,/
N#CC(=Cc1ccc(N2CCOCC2)o1)C(=O)N1CCOCC1,/,/,/,/,26,/
Cc1ccc(C)n1-c1nccc(-c2ccco2)n1,/,1,0,6,7,158*
CC(=NNC(=O)C12CCC(C)(C(=O)O1)C2(C)C)c1ccccc1O (stereo not given),/,/,/,/,11,/

# Compound activity: PubChem BioAssay, several laboratories
